Measurements: PubChem BioAssay AID493199 (National Center for Advancing Translational Sciences (NCATS), 2011)
This is one part of the list. Inconclusive results are not listed. Calls of active or inactive are those of the source. Calls come from the whole dose curve; as a rule, active = well fitted inhibition curve with a large enough effect; inconclusive = small, poorly fitted or top-dose-only effect, or effect the other way; inactive = no such curve, though single readings can be large or run the other way.

The molecules below were run against Muscleblind-like protein 1 (Homo sapiens) (UniProt Q9NR56) (assay: qHTS Assay for Inhibitors of MBNL1-poly(CUG) RNA binding: Initial hit validation from the primary screen). Conditions: TR-FRET MBNL1-His / biotin-(CUG)12 binding, 60 min.
Source text: NIH Chemical Genomics Center [NCGC] NIH Molecular Libraries Probe Production Centers Network [MLPCN] MLPCN Grant: R03 MH087421-01 Assay Submitter (PI): Charles Thornton NCGC Assay Overview: Expanded CTG repeats in the 3' untranslated region of the DM protein kinase (DMPK) gene causes type I myotonic dystrophy (DM1). DM1 is a multi-systemic disease with a prevalence of 1/7000. Clinical features include myotonia, progressive muscle weakness and wasting, cardiac arrhythmia, insulin resistance, hypersomnolence, cataracts, and other symptoms. The pathogenic effect of expanded CTG repeats stems from deleterious effects of the mutant transcript. CUGexp mRNA accumulates in nuclear foci and sequesters proteins of the muscleblind family, of which MBNL1 is the most common family member in skeletal muscles. The binding interaction between MBNL1 and CUGexp tracts leads to deregulation of alternative splicing and is therefore a key molecular step in the pathogenesis of DM1. To target this binding interaction, we optimized a protein-RNA binding assay in 1536-well format for identification of small molecule inhibitors of biotinylated (CUG)12 and his-tagged MBNL1 binding. Protein-RNA complex of MBNL1-His and Biotin-(CUG)12 captures the detection reagents terbium-labeled anti-His antibody and streptavidin conjugated XL665. This brings the terbium label within close proximity to XL665 to allow time-resolved fluorescence resonance energy transfer (TR-FRET). Inhibitors of MBNL1-(CUG)12 binding will disrupt TR-FRET. This deposition presents the initial confirmation of hits from the primary screen in the same assay.
NCGC Assay Protocol Summary: This is a TR-FRET binding assay with MBNL1-His and Biotin-(CUG)12 RNA. The assay uses a ratiometric measurement. […] (3) Add 1 ul of terbium labeled anti-His antibody (0.055 ng/ul final concentration) (4) Add 1 ul of streptavidin-XL665 (5 nM final concentration) (5) Incubate 60 min at room temperature (6) Detect the assay plate in a EnVision plate reader (PerkinElmer) with Ex=340 nm, Em1=665 nm and Em2=545 nm. […]

Chain of Muscleblind-like protein 1 (Homo sapiens) (Q9NR56 whole entry, looked up): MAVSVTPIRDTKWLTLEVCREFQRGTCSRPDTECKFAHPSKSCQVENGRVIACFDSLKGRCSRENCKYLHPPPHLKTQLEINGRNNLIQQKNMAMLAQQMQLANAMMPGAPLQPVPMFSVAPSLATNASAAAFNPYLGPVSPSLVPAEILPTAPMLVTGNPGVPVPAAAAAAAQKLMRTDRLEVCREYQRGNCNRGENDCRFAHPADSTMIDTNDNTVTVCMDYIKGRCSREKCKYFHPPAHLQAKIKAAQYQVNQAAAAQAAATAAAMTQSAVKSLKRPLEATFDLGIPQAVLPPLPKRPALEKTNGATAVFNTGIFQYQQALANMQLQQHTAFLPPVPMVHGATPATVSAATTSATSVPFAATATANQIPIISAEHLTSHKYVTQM

`COc1cccc(NC(=O)Cn2cnc3sc(C)c(S(=O)(=O)N4CCN(C)CC4)c3c2=O)c1` was tested. Which Potency did it give?
Its Potency is 16.3 µM (active).

For `COc1ccc(Cc2n[nH]c(=S)n2NC(=O)Nc2ccc(C)cc2)cc1`, which Potency is on record?
Its Potency is 20.6 µM (active).

For `CCOC(=O)c1c(C)[nH]c2c1-c1ccccc1C(=O)C2=O`, which Potency is on record?
Its Potency is 3.26 µM (active).
